HEK293 tox: qHTS of GLP-1 Receptor Inverse Agonists: Cytotox Screen; AID 624418, 2012; hit rate 0.13% among 410,000; Potency, µM (doses to about 38.3 µM), inactives show at the highest dose activity change, negative = inhibition, actives largely listed as inhibitors; HEK293 cAMP-luciferase reporter cells, luminescence, 24 h;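 also: loss of luciferase light is scored as toxicity; potency is read from the fitted curve at half-maximal effect; % is scaled to controls: 0 for no effect and ±100 for the full control effect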
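Step one: seed cells (200 cells/uL, DMEM with 10% Nu serum, 1% pen-strep). Step two: 12-hour incubation at 37 deg C. Step three: pin 23 nL compound, incubate 24 hr. Step four: add luciferase reagent, read luminescence 12 min later.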
TSHR antag: Antagonists of the Thyroid Stimulating Hormone Receptor: HTS campaign. Thyrotropin receptor (Homo sapiens), P16473. TSHR-expressing cells, TSH-stimulated cAMP HTRF, 2 h; hits give low values. activity change, negative = inhibition, % at 11.5 µM. hit rate 0.2% among 330,000;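 active = activity change below a set negative limit, meaning inhibition stronger than a set level, cut at about -70% in these data; inconclusive = activity change between two set negative limits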; also: % is scaled to controls: 0 for no effect and ±100 for the full control effect
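Freshly harvested TSHR cells receive pin-tooled compound, then EC80 TSH at 4nM final. After 2 hours at 37 deg C, antibody in lysis buffer and cAMP-d2 are added; 30 minutes at ambient temperature precede the HTRF read.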
RXFP1 antagonist: qHTS Assay for Antagonists of the Relaxin Receptor RXFP1; activity change, negative = inhibition, % at 57.5 µM; hit rate 0.59% among 350,000; HEK293-RXFP1, relaxin-stimulated cAMP HTRF, 30 min; hits give low values; Relaxin receptor 1 (Homo sapiens), Q9HBX9;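 active = activity change of -60% or lower, but not beyond a set lower limit; inconclusive = change between -60% and -40%, or beyond the set limit; inactive = change above -40%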; also: % is scaled to controls: 0 for no effect and ±100 for the full control effect
Target sequence (Q9HBX9 whole entry, looked up): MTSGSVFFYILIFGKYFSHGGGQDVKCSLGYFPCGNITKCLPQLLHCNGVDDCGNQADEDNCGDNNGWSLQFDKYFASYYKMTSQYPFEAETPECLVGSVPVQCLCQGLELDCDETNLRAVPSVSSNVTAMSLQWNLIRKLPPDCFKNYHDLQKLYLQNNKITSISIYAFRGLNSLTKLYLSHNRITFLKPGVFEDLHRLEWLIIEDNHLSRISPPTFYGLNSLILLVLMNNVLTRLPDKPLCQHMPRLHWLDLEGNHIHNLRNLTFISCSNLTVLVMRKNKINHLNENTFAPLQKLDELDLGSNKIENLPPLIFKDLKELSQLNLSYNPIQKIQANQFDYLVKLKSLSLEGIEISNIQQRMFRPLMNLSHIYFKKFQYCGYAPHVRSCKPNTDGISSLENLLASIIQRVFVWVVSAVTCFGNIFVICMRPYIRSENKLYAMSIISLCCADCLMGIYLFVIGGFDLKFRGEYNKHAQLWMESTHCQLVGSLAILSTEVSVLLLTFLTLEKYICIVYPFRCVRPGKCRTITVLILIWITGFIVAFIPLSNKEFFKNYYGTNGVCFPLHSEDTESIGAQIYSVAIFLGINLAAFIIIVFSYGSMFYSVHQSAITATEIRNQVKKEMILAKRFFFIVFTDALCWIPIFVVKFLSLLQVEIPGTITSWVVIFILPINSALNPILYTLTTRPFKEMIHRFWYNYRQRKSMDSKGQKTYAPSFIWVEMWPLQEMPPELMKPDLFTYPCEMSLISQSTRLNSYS
NPSR antag: qHTS Assay for Antagonists of the Neuropeptide S Receptor: cAMP Signal Transduction. hit rate 1% among 220,000. Potency, µM (top dose mostly 38.3 µM), for the others: at the top dose activity change, negative = inhibition, most hits filed as inhibitors. CHO-NPSR cells, cAMP TR-FRET, antagonist mode. AID 1461, 2008. Q6W5P4; also: potency is read from the fitted curve at half-maximal effect; % is scaled to controls: 0 for no effect and ±100 for the full control effect; nearly all actives have a fitted effect of over 50% in size
PTHR1 ag: qHTS for PTHR1 Agonists: Primary Screen. Parathyroid hormone/parathyroid hormone-related peptide receptor (Homo sapiens), Q03431. HEK293 GP2 PTHR1 cells, GloSensor cAMP luminescence, 1 h. hit rate 0.075% among 410,000. Potency, µM (top dose mostly 115 µM), without a hit: top-dose activation, most hits filed as activators; also: potency is read from the fitted curve at half-maximal effect; nearly all actives have a fitted effect of over 55% in size
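HEK-293-derived GP2 cells expressing PTHR1 and a GloSensor cAMP reporter, 3,000/well, plated overnight, given luciferin plus IBMX (each 0.5 mM as added) for 1 h at 37 °C, then compound for 1 h at 37 °C. Luminescence was read after 15 min at room temperature.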
RXFP1 agonist: qHTS Assay for Agonists of the Relaxin Receptor RXFP1. Relaxin receptor 1 (Homo sapiens), Q9HBX9. HEK293T-RXFP1 cAMP TR-FRET, 30 min; response scale: percent of porcine relaxin response, buffer zero. Potency, µM (titrated, usually from 57.5 µM), inactives show at the top dose activation, actives largely listed as activators. hit rate 0.3% among 370,000; also: potency is read from the fitted curve at half-maximal effect; % is scaled to controls: 0 for no effect and ±100 for the full control effect; nearly all actives have a fitted effect of over 60% in size
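HEK293 cells stably expressing RXFP1, treated 30 min at 37C with compounds plus PDE4 inhibitor Ro 20174; cAMP measured by HTRF TR-FRET. Normalized to buffer and 29 nM porcine relaxin; EC50 by Hill fit.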
* marks the source's active call; other numbers are inactive results; i = inactive; ? = inconclusive; . = no result given; [ ] = another dose, or the depositor's remark. The sample as a whole holds a higher share of hits than the screen did. Unless noted, calls follow the shape of the dose curve; as a rule, active = well fitted curve in the direction sought with a large enough effect; inconclusive = small, poorly fitted or top-dose-only effect, or another doubt; inactive = no such curve, though single readings can be large; an effect the other way counts as inactive or inconclusive.

SMILES	HEK293 tox	TSHR antag	RXFP1 antagonist	NPSR antag	PTHR1 ag	RXFP1 agonist
COC(=O)c1ccccc1NC(=O)Cc1nc(-c2ccc(OC)cc2)no1	-3%	.	3	.	50µM*	-1%
COC(=O)N/N=C/c1ccc(OS(=O)(=O)c2ccc(C)cc2)c(OC)c1	22%	-29	-14	-17%	-22%	0%
O=C(Cc1ccccc1F)Nc1nc(-c2ccc(F)cc2)cs1	-8%	-28	-93*	.	-21%	-1%
COc1ccc(S(=O)(=O)N(C)C)cc1NC(=O)CSc1nncs1	-3%	8	8	6%	-2%	18µM*
CC(=O)C1=C(C)NC(SCC(=O)c2ccc(Cl)c(Cl)c2)=C(C#N)C1c1ccco1 (stereo not drawn)	-17%	.	2	10µM*	i	0%
CCOC(=O)c1cccc(Nc2c3c(nc4ccccc24)CCC3)c1	10µM*	.	-22	.	-18%	-1%
CCC(C)(C)n1nnnc1C(c1ccc2ncccc2c1)N1CCN(Cc2ccc3c(c2)OCO3)CC1 (stereo not drawn)	5%	-6	-2	7.9µM*	-1%[57.5 µM]	0%
Cc1nc([N+](=O)[O-])cn1-c1ccc([N+](=O)[O-])cc1	.	.	2	.	.	.
CCN(Cc1ccccc1)S(=O)(=O)c1ccc2c(c1)NC(=O)CS2	0%	0	-72*	.	-28%	3%
O=C(O)CNC(=O)CNC(=O)CNC(=O)CSC(=O)c1ccccc1	.	.	-1	.	.	.
COc1ccc(NC(=O)C(=S)NC2CCCCC2)cc1	5%[0.307 µM]	-8	?	-10%	-34%	-2%
O=[N+]([O-])c1cc(Cl)ccc1Sc1cccc2cccnc12	-12%	-3	4	-16%[46.1 µM]	-20%	0%
CCOC(=O)c1cnc2ccc(C)cc2c1Nc1ccc(N2CCOCC2)cc1	?	-12	-101*	?	-12%[57.5 µM]	1%
O=C(CCNC(=O)c1ccccc1Cl)Nc1nc2ccccc2[nH]1	-1%	-1	-14	.	-12%	.
Cc1nc(-c2cccc(NC(=O)c3ccc(-n4nccc4C)cc3)c2)cs1	?	-72*	-25	.	-35%	0%
O=C(CCCCn1c(=O)c2ccccc2n(Cc2ccccc2)c1=O)NC1CCN(Cc2ccccc2)CC1	?	13	0	-38%	i	0%
Cc1cccc(N=C2NC(=O)/C(=C/C=C/c3ccco3)S2)c1	?	-3	-73*	-33%	-1%	0%
C/C(=N\NC(=S)NCc1ccccc1)c1cccc(Br)c1	?	9	-18	-34%	-1%	-1%
C=CCOc1c(Cl)cc(CNc2ccc(N(C)C)cc2)cc1OC	-16%	-108*	-103*	5µM*	-23%[57.5 µM]	-14%
O=C(C1=C(O)C(=O)N(CCc2ccccc2)C1c1ccncc1)c1cc2ccccc2o1 (stereo not drawn)	-6%	-4	13	-47%	i	14µM*
CCc1ccc2oc(C(=O)NCc3ccc(S(N)(=O)=O)cc3)c(C)c2c1	-14%	1	-120*	-7%	i	17%
CN(C(=O)c1cnccn1)c1c(N)n(Cc2ccccc2)c(=O)[nH]c1=O	18%	24	-10	.	-15%	-1%
CCN(CC)c1ccc(C=C2SC(=S)NC2=O)cc1	-13%	.	?	.	-26%	.
COc1ccc2cc1Oc1ccc(cc1)CC1c3c(cc(OC)c4c3Oc3cc5c(cc3O4)CCNC5C2)CCN1C (stereo not drawn)	11µM*	6	-2	?	i	0%
Brc1ccc(-c2nc(N/N=C/c3cccnc3)c3ccccc3n2)cc1	0%	-4	0	10µM*	-27%[57.5 µM]	3%
SMILES	HEK293 tox	TSHR antag	RXFP1 antagonist	NPSR antag	PTHR1 ag	RXFP1 agonist
COc1ccccc1N1CCN(C(=O)c2ccc(C(C)(C)C)cc2)CC1	-6%	-1	-24	?	i	0%
CCCn1c2ccccc2c2cnn(CC(=O)NCCCN3CCN(c4ccccc4)CC3)c(=O)c21	-28%	6	-31	.	-12%	4%
COc1cccc(NC(=O)CSc2nc3c(sc4ccccc43)c(=O)n2CCN(C)C)c1	-1%	-1	-64*	-26%	i	4%
CC(C)C[C@H]1CN(CCCC[C@@H]2CNC(=O)C(=O)N2Cc2ccccc2)C(=O)C(=O)N1CCC1CCCCC1	-9%	.	.	.	-19%	.
CC1=CC(C)(C)NC(=S)N1c1ccc(C)c(C)c1	11µM*	-13	6	-6%	14%	1%
Cc1ccc(C2CC(c3cccs3)=NN2C(=O)c2ccc(Br)o2)cc1 (stereo not drawn)	-6%	21	-17	10µM*	i	-1%
Cc1cc2oc(C(=O)N(Cc3ccc(N(C)C)cc3)CC3CCCO3)c(C)c2cc1Cl (stereo not drawn)	-14%	.	-5	.	-24%	0%
O=[N+]([O-])c1ccc(Sc2cccc[n+]2[O-])c2nonc12	-103%	-91*	?	?	-29%	4%
CCn1c(SCC(=O)Nc2ccc(NC(C)=O)cc2)nc2c1c(=O)n(C)c(=O)n2C	0%	4	23	.	i	16µM*
CC(C)CCC(CCNCc1ccccn1)c1ccc(Cl)cc1 (stereo not drawn)	?	7	-69*	.	i	-1%
COc1cc(-c2cc(OC)c3c(C)oc(C)c3c(=O)c2)ccc1OC(=O)c1cccc(Cl)c1	5%	.	-76*	.	-72%	-2%
Clc1ccc(-n2nnnc2-c2cnc(-c3ccncc3)nc2-c2cccs2)cc1	-16%	-9	-10	-29%[46.1 µM]	i	-4%
COc1cc(/C=C(/C(=O)c2cccs2)c2nc3ccccc3[nH]2)ccc1O	?	-26	-21	10µM*	-77%[57.5 µM]	-4%
CCC(C(=O)NCCc1ccco1)n1nc(C)c2c(C)n(-c3ccccc3)nc2c1=O (stereo not drawn)	-13%	6	-11	.	-12%	2%
COc1cccc(CNC(=O)CSc2c3c(nc4ccc(Cl)cc24)CCCC3)c1OC	-1%	.	22	.	-57%	12%
N#Cc1c(N)nc(SCC(=O)C23CC4CC(CC(C4)C2)C3)c(C#N)c1-c1ccc(Cl)cc1	-3%	4	1	3.2µM*	-11%	?
CCOC(=O)C(C)/C(C)=N/NC(N)=S (stereo not drawn)	0.56µM*	2	-15	8%	5%	-1%
Cn1nnnc1SCC1=C(C(=O)O)N2C(=O)[C@@H](NC(=O)[C@H](O)c3ccccc3)[C@H]2SC1	-10%	7	.	15%	21%	-1%
Cc1sc(NC(=O)CCl)c(C(=O)c2ccccc2)c1C	?	2	-4	7.9µM*	0%	-1%
CC(C)CC(=O)Nc1ccc(C(=O)OCc2cc(=O)n3nc(C(C)C)sc3n2)cc1	-2%	.	17	.	17%	12%
